Data reported in PubChem BioAssay (NCATS).
Inconclusive results are not listed. Entries that show only a call come without a potency. Calls of active or inactive are those of the source. Unless noted, calls follow the shape of the dose curve; as a rule, active = well fitted cell-killing curve with a large enough effect; inconclusive = small, poorly fitted or top-dose-only effect; inactive = flat fitted curve, though single readings scatter.

Key:
[1] = Cell Viability - LYMP2-025 (AID 976)
Procedure, shortened: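 Luminescent ATP readout after 24 hr treatment of a human lymphoblastoid line (LYMP2-025, 2500 cells/well, 37 C). Reagent developed 30 min at room temperature; AC50 fitted with the Hill equation.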

[2] = Cell Viability - LYMP2-002 (AID 977);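 also: compound exposure lasted 24 h at 37 °C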
Procedure, shortened: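 Human lymphoblastoid cells (2500/well) in complete medium were preincubated 5 hr at 37 C, then exposed to compounds for 24 hr at 37 C. Intracellular ATP was read by CellTiter-Glo luminescence; AC50 came from Hill-equation concentration-response fits.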

[3] = Cell Viability - LYMP2-006 (AID 978); also: nearly all actives have a fitted effect of over 60% in size
Procedure, shortened: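 Human lymphoblastoid cells (LYMP2-006), 2500/well in complete medium, were treated with compound for 24 hr at 37 C. Cellular ATP was read by CellTiter-Glo luminescence after 30 min, and AC50 values came from Hill-equation fits of concentration-response data.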

[4] = Cell Viability - LYMP2-007 (AID 979);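 also: cells exposed to compound for 24 h before reading; nearly all actives have a fitted effect of over 60% in size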
Procedure, shortened: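 Measured via luciferase-based ATP quantitation: lymphoblastoid cells, 24 hr compound exposure at 37 C, AC50 from Hill fits.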

[5] = Cell Viability - LYMP2-008 (AID 980); also: nearly all actives have a fitted effect of over 60% in size
Procedure, shortened: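 Measured: ATP-dependent luminescence, proportional to viable cell number, in human lymphoblastoid cells treated 24 hr with compound in complete culture medium. Values are AC50s from Hill-equation modelling of qHTS titrations.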

[6] = Cell Viability - LYMP2-010 (AID 981); also: nearly all actives have a fitted effect of over 55% in size; also: potency is read from the fitted curve at half-maximal effect
Procedure, shortened: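 This 24 hr viability screen uses LYMP2-010 lymphoblastoid cells, quantifies ATP via luciferase luminescence, and derives AC50 from Hill fits of qHTS concentration-response data.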

[7] = Cell Viability - LYMP2-012 (AID 982);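 also: cellular ATP by luciferase luminescence where a drop means cytotoxicity; cells exposed to compound for one day before reading; nearly all actives have a fitted effect of over 55% in size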
[8] = Cell Viability - LYMP2-014 (AID 983); also: nearly all actives have a fitted effect of over 50% in size
Procedure, shortened: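 Quantitative HTS in lymphoblastoid cells: 24 hr compound exposure, then CellTiter-Glo ATP luminescence. Positive control was tetraoctylammonium bromide, 6.4pM to 92 uM.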

[9] = Cell Viability - LYMP2-018 (AID 985); also: nearly all actives have a fitted effect of over 50% in size; also: potency is read from the fitted curve at half-maximal effect
Procedure, shortened: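 In this qHTS viability assay, cells are treated for 24 hr and cellular ATP is quantified by luciferase-based luminescence, with tetraoctylammonium bromide as positive control.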

[10] = Cell Viability - LYMP2-020 (AID 986); also: nearly all actives have a fitted effect of over 55% in size
Procedure, shortened: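 Cells at 2500 per well receive a 24 hr compound exposure at 37 C. Viability is measured as ATP-dependent luciferase luminescence, with AC50 modeled from qHTS concentration-response curves.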

[11] = Cell Viability - LYMP2-022 (AID 987); also: nearly all actives have a fitted effect of over 55% in size; also: potency is read from the fitted curve at half-maximal effect
Procedure, shortened: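 In this qHTS cytotoxicity screen, compound titrations were incubated 24 hr at 37 C with human lymphoblastoid cells in complete medium. Luciferase-based ATP luminescence provided the viability signal.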

[12] = Cell Viability - LYMP2-024 (AID 988); also: nearly all actives have a fitted effect of over 60% in size; also: potency is read from the fitted curve at half-maximal effect
Procedure, shortened: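 Cells at 2500 per well received compound for 24 hr after a 5 hr settling period. Viability was scored by CellTiter-Glo luminescence, with AC50 from Hill fits.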

[13] = Cell Viability - LYMP2-026 (AID 989); also: nearly all actives have a fitted effect of over 50% in size
Procedure, shortened: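 Acute toxicity screen in complete culture medium, with 24 hr compound exposure at 37 C. Viability read as cellular ATP via luciferase reaction, with tetraoctylammonium bromide (6.4pM to 92 uM) as positive control.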

[14] = Cell Viability - LYMP1-002 - Assay at 24 hr (AID 993); also: potency is read from the fitted curve at half-maximal effect
Procedure, shortened: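 Viability was judged from intracellular ATP using a luciferase read-out, following a 24-hour compound incubation at 37 C of lymphoblastoid cells seeded at 2500 per well. Concentration-response data were fitted to the Hill equation for AC50.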

[15] = Cell Viability - LYMP1-002 - Assay at 40 hr (AID 994); also: nearly all actives have a fitted effect of over 60% in size; also: potency is read from the fitted curve at half-maximal effect
Procedure, shortened: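 Concentration-dependent ATP loss after 40 hr treatment at 37 C defined toxicity; AC50 values were obtained by fitting the standard Hill equation.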

[16] = qHTS Assay for Lipid Storage Modulators (AID 1519; calls by dose curve); details: Drosophila S3 cells, BODIPY lipid droplet/cell ratio, laser cytometry, cells loaded with oleic acid
Procedure, shortened: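 Cells seeded at 5,000 per well were treated with compounds over a concentration series and loaded with oleic acid (400 uM, as added). Lipid droplet fluorescence (488 nm excitation, 500-530 nm channel) was read by laser-scanning cytometry and normalized to 20 uM Triacsin C.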

Compound	outcome [1]	outcome [2]	Potency [3]	Potency [4]	Potency [5]	Potency [6]	Potency [7]	Potency [8]	Potency [9]	Potency [10]	Potency [11]	Potency [12]	outcome [13]	Potency [14]	Potency [15]	activity change, negative = inhibition ([16]; at 57.5 µM (top of the series))	max response ([16]; measured here: cell count channel max response)	max response ([16]; measured here: lipid channel max response)
CC[C@H]1OC(=O)[C@H](C)[C@@H](O[C@H]2C[C@@](C)(OC)[C@@H](O)[C@H](C)O2)[C@H](C)[C@@H](O[C@@H]2O[C@H](C)C[C@H](N(C)C)[C@H]2O)[C@](C)(O)C[C@@H](C)CN(C)[C@H](C)[C@@H](O)[C@]1(C)O	inactive	inactive	inactive	inactive	inactive	inactive	inactive	inactive	inactive	inactive	inactive	inactive	inactive	inactive	inactive	–	–	–
Cc1ccc(S(=O)(=O)O)cc1C	inactive	inactive	inactive	inactive	inactive	inactive	inactive	inactive	inactive	inactive	inactive	inactive	inactive	inactive	inactive	–	–	–
COC(=O)c1ccccc1O	inactive	inactive	inactive	inactive	inactive	inactive	inactive	inactive	inactive	inactive	inactive	inactive	inactive	inactive	inactive	–	–	–
OB(O)O	inactive	inactive	inactive	inactive	inactive	inactive	inactive	inactive	inactive	inactive	inactive	inactive	inactive	inactive	inactive	–	–	–
ClC(Cl)Cl	inactive	inactive	inactive	inactive	inactive	inactive	inactive	inactive	inactive	inactive	inactive	inactive	inactive	inactive	inactive	–	–	–
CO	inactive	inactive	inactive	inactive	inactive	inactive	inactive	inactive	inactive	inactive	inactive	inactive	inactive	inactive	inactive	–	–	–
C[C@H]1O[C@@H](O[C@H]2[C@@H](O)C[C@H](O[C@H]3[C@@H](O)C[C@H](O[C@H]4CC[C@@]5(C)[C@H](CC[C@@H]6[C@@H]5C[C@@H](O)[C@]5(C)[C@@H](C7=CC(=O)OC7)CC[C@]65O)C4)O[C@@H]3C)O[C@@H]2C)C[C@H](O)[C@@H]1O	–	–	–	–	–	0.251 µM (active)	–	–	0.158 µM (active)	–	0.251 µM (active)	0.158 µM (active)	–	0.158 µM (active)	0.158 µM (active)	–	–	–
OCl	inactive	inactive	inactive	inactive	inactive	inactive	inactive	inactive	inactive	inactive	inactive	inactive	inactive	inactive	inactive	–	–	–
CC(C)O	inactive	inactive	inactive	inactive	inactive	inactive	inactive	inactive	inactive	inactive	inactive	inactive	inactive	inactive	inactive	–	–	–
Nc1ncnc2c1ncn2[C@H]1CC[C@@H](CO)O1	inactive	inactive	inactive	inactive	inactive	inactive	inactive	inactive	inactive	inactive	inactive	inactive	inactive	inactive	inactive	1.8% (inactive)	3.29%	6.18%
CC(C)(C)CC(C)(C)c1ccc(OCCO)cc1	–	inactive	inactive	inactive	inactive	inactive	inactive	inactive	inactive	inactive	inactive	inactive	inactive	inactive	inactive	–	–	–
